This is an account of results in the supplement of paper PMC4840960.

Counter-ions that a name gives are not always drawn.

The subject of this assay is E18 rat cortical neuron-glia co-culture. In words: myelination (MBP fiber length per Olig2+ nucleus), % of 1 µM DAPT response (DMSO = 0) (% of DAPT); higher = more myelination, active = 50 or more. As to conditions: 5 µM; treatment time: 8 days (DIV5-DIV13). The procedure, abridged:
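The myelination value was the continuous straight MBP fiber length per Olig2+ nucleus, scaled between 0.1 % DMSO (0) and a 1 µM positive control (100). It was measured in primary E18 rat cortical co-cultures treated with library compounds at 1 or 5 µM in myelination medium from DIV5 through DIV13. Cells were fixed in 4 % paraformaldehyde and stained for MBP, Olig2 and DAPI, and four 10X fields per well were imaged in duplicate wells.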
With `COc1cc(C)c(/C=C/C(C)=C/C=C/C(C)=C/C(=O)O)c(C)c1C` [Acitretin], the myelination is 12 (inactive).

For `COc1cc2c(cc1OC)C(=O)C(CC1CCN(Cc3ccccc3)CC1)C2` (stereo not drawn) [Donepezil], the myelination is -26.1 (inactive).

`CCC1=C(C)CN(C(=O)NCCc2ccc(S(=O)(=O)NC(=O)N[C@H]3CC[C@H](C)CC3)cc2)C1=O` [Glimepiride]: the myelination is -10.6 (inactive).

Regarding `CN(C)CCC=C1c2ccccc2COc2ccccc21` [Doxepin], the myelination is -4.42 (inactive).

In the case of `N=C(N)NC(=O)c1nc(Cl)c(N)nc1N` [Amiloride], the myelination is 16.9 (inactive).

Take `CC(=O)NS(=O)(=O)c1ccc(N)cc1` [Sulfacetamide]: the myelination is 1.76 (inactive).

Regarding `Cn1nnc2c(C(N)=O)ncn2c1=O` [Temozolomide], the myelination was -12.8 (inactive).

As to `O=C(O)/C=C/c1ccc(Cn2ccnc2)cc1` [Ozagrel], the myelination was -0.768 (inactive).

Regarding `CC(COc1ccccc1)N(CCCl)Cc1ccccc1` (stereo not drawn) [Phenoxybenzamine], the myelination is 0.385 (inactive).

Turning to `CCn1cc(C(=O)O)c(=O)c2ccc(C)nc21` [Nalidixic Acid], the myelination was -7.26 (inactive).

Turning to `COC(=O)C1=C(C)NC(C)=C(C(=O)OC2CCCN(Cc3ccccc3)C2)C1c1cccc([N+](=O)[O-])c1` (stereo not drawn) [Benidipine], the myelination is -63 (inactive).

Regarding `CN(C)CCc1c[nH]c2ccc(C[C@H]3COC(=O)N3)cc12` [Zolmitriptan], the myelination is -14.6 (inactive).

Consider `O=c1c(O[C@@H]2O[C@H](CO)[C@@H](O)[C@H](O)[C@H]2O)c(-c2ccc(O)c(O)c2)oc2cc(O)cc(O)c12` [Isoquercitrin], for which the myelination was -11.7 (inactive).

For the molecule `CO[C@@]1(NC(=O)Cc2cccs2)C(=O)N2C(C(=O)O)=C(COC(N)=O)CS[C@@H]21` [Cefoxitin], the myelination was -13.8 (inactive).

Take `CO[C@H]1/C=C/O[C@@]2(C)Oc3c(C)c(O)c4c(O)c(c5c(nc6cc(C)ccn65)c4c3C2=O)NC(=O)/C(C)=C\C=C\[C@H](C)[C@H](O)[C@@H](C)[C@@H](O)[C@@H](C)[C@H](OC(C)=O)[C@@H]1C` [Rifaximin]: the myelination was -12 (inactive).

Turning to `CN(C)CCCSc1ccccc1NC(=O)/C=C/c1ccccc1` [Cinanserin], the myelination was 9.08 (inactive).

Turning to `O=C(O[C@H]1[C@H](Oc2ccccc2COC(=O)C2(O)C=CCCC2=O)O[C@H](CO)[C@@H](O)[C@@H]1O)c1ccccc1` (stereo partly drawn) [Tremulacin], the myelination was 30.4 (inactive).

As for `C[C@H](N[C@@H](CCc1ccccc1)C(=O)O)C(=O)N1CCC[C@H]1C(=O)O` [Enalaprilat], the myelination was -9.9 (inactive).

In the case of `O=C1CN2Cc3c(ccc(Cl)c3Cl)N=C2N1` [Anagrelide hydrochloride], the myelination is -10 (inactive).

For `CN1C(=O)CC[C@H]1c1cccnc1` [Cotinine], the myelination was -28.1 (inactive).

Regarding `CN1CCN(C2=Nc3ccccc3Oc3ccc(Cl)cc32)CC1` [Loxapine], the myelination was 4.82 (inactive).

For the molecule `CN1CCC(=C2c3ccccc3CCc3sccc32)CC1` [Pizotyline], the myelination is -22 (inactive).

As to `C[n+]1ccccc1C=NO` [Pralidoxime], the myelination was 1.41 (inactive).

For the molecule `NS(=O)(=O)c1cc(C(=O)O)c(NCc2ccco2)cc1Cl` [Furosemide], the myelination is -6.31 (inactive).

On to `C[C@H]1C[C@H]2[C@@H]3CCC4=CC(=O)C=C[C@]4(C)[C@@]3(F)[C@@H](O)C[C@]2(C)[C@@]1(O)C(=O)CCl` [Clobetasol], for which the myelination was -9.01 (inactive).

For the molecule `CC(=O)OCC[N+](C)(C)C` [Acetylcholine], the myelination was -15.1 (inactive).

For `C[C@@H]1C[C@H]2[C@@H]3CCC4=CC(=O)C=C[C@]4(C)[C@@]3(F)[C@@H](O)C[C@]2(C)[C@H]1C(=O)CO` [Desoximetasone], the myelination was -8.43 (inactive).

`CCN1CCCC1CNC(=O)c1cc(S(N)(=O)=O)ccc1OC` (stereo not drawn) [Sulpiride]: the myelination was -10.8 (inactive).

Turning to `Clc1ccc2c(c1)C(N1CCNCC1)=Nc1ccccc1O2` [Amoxapine], the myelination is -23.6 (inactive).

For the molecule `CC(=O)CC(c1ccccc1)c1c(O)c2ccccc2oc1=O` (stereo not drawn) [Warfarin], the myelination was -6.48 (inactive).

Consider `CN[C@@H]1[C@H](O)[C@H](NC)[C@H]2O[C@@]3(O)C(=O)C[C@@H](C)O[C@H]3O[C@@H]2[C@H]1O` [Spectinomycin], for which the myelination was -4.31 (inactive).

For `O=C(c1ccc(F)cc1)C1CCN(CCn2c(=S)[nH]c3ccccc3c2=O)CC1` [Altanserin], the myelination is -16.1 (inactive).

For the molecule `CCc1nc(N)nc(N)c1-c1ccc(Cl)cc1` [Pyrimethamine], the myelination is 655 (active).
